# System: XIP peptide (Xip251-270)
# Test: compounds binding XIP fragment 251-270 – biochemical, small-molecule microarray, fluorescence 635/667 nm, 0.5 µg/mL protein, primary screen (AID 1183)
# Conditions: fluorescence 635 nm, higher = more signal
row,SMILES,composite z-score
1,COC(=O)[C@@]1(Cc2ccc(F)cc2)[C@H]2c3cc(C(=O)N(C)C)n(C)c3C[C@H]2CN1C(=O)c1ccccc1,-0.153
2,C=C(CCCC)C(=O)CC[C@H](OC(=O)c1ccccc1-c1ccccc1C(=O)O)c1ccc(OCCO)cc1,0.546
3,N#Cc1ccc(NN2C(C(O)C3CC=CCC3)C=CC3C(=O)N(c4ccccc4)C(=O)C32)cc1 (stereo not given),0.678
4,CCCC=C(CCC)[C@@H](NC(=O)OCC(C)C)c1ccc(C(=O)OC)cc1,0.279
5,O=C(NCC(O)CO)[C@@]1(CCS(=O)(=O)c2ccccc2)N=C(c2ccc(OCCCO)cc2)O[C@H]1c1ccccc1 (stereo not given in full),0.0777
6,C=C(COC)C(=O)CC[C@@H](OC(=O)c1ccccc1-c1ccccc1C(=O)O)c1ccc(OCCO)cc1,0.666
7,CC(C)C(CO)N1C(=O)[C@@H]2C3C(=O)OCCC/C=C\[C@H]3OC23C=CCN(Cc2ccccc2)C(=O)[C@@H]13 (stereo not given in full),-0.209
8,CN(C)CCCNC(=O)[C@@]1(C)c2ccccc2C(=O)N(Cc2ccc(OC(F)(F)F)cc2)[C@H]1c1ccc(CO)cc1,0.778
9,CO[C@H]1O[C@H](CO)[C@@H](OC(=O)Nc2ccccc2-c2ccccc2)[C@H](OC(=O)Nc2ccccc2)[C@H]1OC(=O)Nc1ccccc1,0.915
10,COC(=O)C(CC#Cc1ccc2c(c1)[C@]1(C(=O)N2)[C@H](C(=O)NC[C@H](O)c2ccccc2)[C@H]2C(=O)O[C@H](c3ccccc3)[C@H](c3ccccc3)N2[C@@H]1c1ccccc1OCCO)C(=O)OC,0.654
11,CN(C)CCCCNC(=O)[C@H]1C[C@H]2C(=O)NCC(=O)N2[C@H]1c1ccc(O)cc1,0.815
12,CC(C)=CCCC(C)=CC(O)C1C=CC2C(=O)NC(=O)C2N1Nc1ccc(Cl)cc1Cl (stereo not given),0.171
13,COc1cc(OC)c(C(O)C2C=CC3C(=O)N(c4ccccc4)C(=O)C3N2Nc2ccc(C(C)C)cc2)cc1Br (stereo not given),0.785
14,CCN(CC)c1ccc(N2CC=CC34O[C@@H]5C=CCCOC(=O)C5[C@H]3C(=O)N(C(C)CO)[C@@H]4C2=O)cc1 (stereo not given in full),0.77
15,CCOC(=O)C1=CCC(c2cc3ccccc3[nH]2)N(CCN2CC(C(=O)OCC)=CCC2c2cc3ccccc3[nH]2)C1 (stereo not given),0.737
16,COc1ccc([Si](C)(C)[C@H]2[C@H](CC(=O)N3Cc4ccccc4C[C@H]3CO)O[C@@]3(C(=O)N(C)c4c(Br)cc(C)cc43)[C@@H]2C)cc1,0.445
17,CN1C(=O)[C@@H]2[C@@H](CC(COc3ccccc3)=C3[C@@H](CCc4ccccc4)OB(O)C[C@@H]32)C1=O,0.774
18,CN1C(=O)C2C(C1=O)C1C=C(CCCO)C2C(C2CC2)N1Cc1cccc(OC(F)(F)F)c1 (stereo not given),0.9

row,SMILES,composite z-score
1,COc1ccc(C(=O)Nc2cccc(CN3C(=O)[C@]4(O[C@H](CC(=O)N5Cc6ccccc6C[C@H]5CO)[C@@H]([Si](C)(C)c5ccc(OC)cc5)[C@@H]4C)c4ccccc43)c2)cc1,0.697
2,CN(C)C(=O)[C@@]1(Cc2ccccc2CN=[N+]=[N-])COC(c2ccc(OCCCO)cc2)=N1,0.62
3,COc1ccc(C(=O)Nc2cccc(CN3C(=O)[C@@]4(O[C@@H](CC(=O)N5CCC[C@H]5CO)[C@H]([Si](C)(C)c5ccc(OC)cc5)[C@H]4C)c4ccccc43)c2)cc1,0.639
4,O=C(NCCN1CCOCC1)[C@@H]1c2ccccc2C(=O)N(Cc2ccccc2C(F)(F)F)[C@H]1c1ccc(CO)cc1,0.777
5,C=CC1c2cc(O)c(OC)cc2CCN1C (stereo not given),0.543
6,COC(=O)[C@@]1(Cc2ccc(OC)cc2)[C@H]2c3cc(C(=O)N4CCCC4)n(Cc4ccc(Cl)c(C(F)(F)F)c4)c3C[C@H]2CN1C(=O)c1ccccc1,0.45
7,COc1ccc(C(=O)Nc2ccc3c(c2)[C@@]2(O[C@H](CCO)[C@@H]([Si](C)(C)c4ccc(OC)cc4)[C@@H]2C)C(=O)N3Cc2ccccc2)cc1,0.466
8,Cc1ccc(S[C@]2(C(=O)NCc3ccccc3)CC(=O)N(Cc3ccccc3C(F)(F)F)[C@@H]2c2ccc(CO)cc2)cc1,0.599
9,CC1CC/C=C\[C@H]2OC34C=CCN(c5ccc6ccccc6c5)C(=O)[C@H]3N(C(C)CO)C(=O)[C@@H]4C2C(=O)O1 (stereo not given in full),-0.691
10,Cc1ccc(N2C(=O)c3ccccc3[C@](C)(C(=O)NCCCN(C)C)[C@@H]2c2ccc(CO)cc2)nc1,-0.495
11,CCCC[C@H]1OB(O)C[C@H]2C1=C(COc1ccccc1)C[C@H]1C(=O)C=CC(=O)[C@H]12,-0.114
12,CC(C)C(=C=CC[C@H](O)c1ccccc1OCCO)C[C@H](O)COCc1ccccc1,0.619
13,COC(=O)[C@@]1(Cc2ccc(OC)cc2)[C@H]2c3cc(C(=O)N4CCCC4)n(Cc4ccc(C(F)(F)F)nc4)c3C[C@H]2CN1C(=O)c1ccccc1,-0.39
14,Cc1ccc(F)cc1S(=O)(=O)N[C@H]1CCN(Cc2ccc(OC(C)C)cc2)C1,0.338
15,CC(C)C(=C=CC[C@H](O)c1ccccc1OCCO)C[C@H](O)c1cc(Cl)cc(Cl)c1O,0.622
16,C=C1C(=O)C=C2CN(C(=O)c3ccccc3)[C@@](Cc3ccc(OC)cc3)(C(=O)OC)[C@@H]12,0.691
17,COc1ccc(C(=O)Nc2ccc(CN3C(=O)[C@@]4(O[C@@H](CCn5cc(CCO)nn5)[C@H]([Si](C)(C)c5ccc(OC)cc5)[C@H]4C)c4ccccc43)cc2)cc1,0.561
